Screening results as filed in PubChem.
In the library only some 5.9% were active in any assay of this set; here they are far more common.
HSP90 inh – blocks HSP90-mediated luciferase refolding in reticulocyte lysate; Rabbit reticulocyte lysate, luciferase refolding luminescence, 3 h; inhibition, % at 5.6 µM; 290,000 compounds, 0.91% hits;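 active means inhibition above the screen-wide mean plus 3 SD, computed separately per campaign, cut at about 16% in these data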;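 further: inhibitors lower the luminescence because luciferase stays unfolded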
AHR activator – activates the human aryl hydrocarbon receptor. AHR-responsive luciferase reporter cells, luminescence. activation, % at 5 µM. 320,000 compounds, 2.5% hits; in the data active means activation above about 47%
HSF-1 act – increases HSF-1 driven luciferase reporter signal | NIH3T3-HGL HSF-1 luciferase reporter, MG132, 8 h; 100% = twice DMSO control signal | activation, % at 9 µM | 300,000 compounds, 1.7% hits | AID 504408;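 active means mean replicate activation of at least 50% with a set share of replicates each reaching 50%; inconclusive means only one of those two conditions met; inactive means mean below 50% and too few replicates reaching it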
HSF1 inh – HSF1 inhibition. NIH3T3-HGL HSE-luciferase, MG132-induced, luminescence 8 h; hits give low values. AID 2098. activity change, negative = inhibition, % at 7.5 µM (by protocol). 300,000 compounds, 0.77% hits;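 active means more than half of replicate wells show activity change below -50%, luminescence cut by over half; inconclusive means some wells, but at most half, below -50%; inactive means no replicate well below -50%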;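 further: luciferase reports HSF-1 transcriptional activity via heat shock element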
FXN GAA850 act – increases GAA850 frataxin promoter reporter activity; activation, % at 6 µM; AID 540364; HEK293 lucGAA850 FXN promoter luciferase reporter, 24 h; percent of 10 µM SAHA response; 360,000 compounds, 0.56% hits;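 active means activation above the average of all compounds screened plus 3 SD, cutoff fixed separately per campaign, cut at about 7.5% in these data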
NR0B1 inh – inhibits human nuclear receptor DAX1; AID 504766; inhibition, % at 6.75 µM; P51843; 340,000 compounds, 0.99% hits; HEK293 Gal4-DAX1 luciferase reporter, luminescence;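 active means inhibition above the mean over all tested compounds plus 3 SD, cut at about 4.2% in these data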;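 further: inhibition shows as a rise in luminescence from relieved DAX1 repression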
Target sequence (P51843 207-470 limits assumed): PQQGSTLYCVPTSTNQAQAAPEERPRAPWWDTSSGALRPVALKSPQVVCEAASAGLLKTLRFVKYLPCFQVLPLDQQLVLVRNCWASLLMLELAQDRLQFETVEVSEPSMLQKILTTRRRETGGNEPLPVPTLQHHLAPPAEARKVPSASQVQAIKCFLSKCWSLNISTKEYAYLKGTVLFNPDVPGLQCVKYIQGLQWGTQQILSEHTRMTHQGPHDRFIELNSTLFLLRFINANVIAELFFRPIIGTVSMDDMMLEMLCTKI
Large screens that a line does not name were inactive.

Cc1ccc2nc(N(CCN(C)C)C(=O)/C=C/c3cccs3)sc2c1	AHR activator 48.3
Cc1ccc(NC(=O)c2c(C)noc2C)cc1S(=O)(=O)N1CCOCC1	none (no result: HSP90 inh, HSF-1 act, HSF1 inh)
C/C(CC(=O)Nc1ccc(N(C)C)cc1)=N\NC(=O)c1ccc(Cl)cc1	HSF-1 act 83
CC(C)CN(C(=O)c1ccc(=O)n(C)n1)c1nc2ccccc2s1	none
O=C(Nc1nccs1)c1ccc(Br)o1	AHR activator 57.5
COc1cccc(/C=N/NC(=S)NC2CC3CC2C2C=CCC32)c1O (stereo unspecified)	HSF-1 act 105.0
Cc1oc(-c2ccc(Cl)cc2)nc1CS(=O)CC(=O)NCc1ccc2c(c1)OCO2 (stereo unspecified)	none
COC(=O)c1ccccc1NC(=O)CSc1nc(Nc2ccccc2)nc(N2CCOCC2)n1	HSF-1 act 77
Cc1sc2nc(-c3cccnc3)[nH]c(=O)c2c1-c1ccccc1	AHR activator 63
COc1ccc(/C=N/N=C2/SCC(=O)N2Cc2ccccc2)cc1	HSF-1 act 66, NR0B1 inh 5.8
Cc1[nH]c2ccccc2c1/C=N/NC(=O)c1cccc([N+](=O)[O-])c1	AHR activator 48 (no result: NR0B1 inh)
O=C1CN(c2ccccc2)C(=S)N1C(=O)c1ccc(Br)cc1	NR0B1 inh 7.7
Nc1nonc1N/N=C/c1c(O)ccc2ccccc12	HSF-1 act 62
COc1ccc(NC(C)=O)cc1S(=O)(=O)Nc1ccccc1C(=O)N1CCCC1	none
Cn1c(CCN2CCCCC2)nc2cc(NC(=O)COc3ccc([N+](=O)[O-])cc3)ccc21	none
CSc1cccc(NC(=O)c2cccc3cccnc23)c1	HSF-1 act 54
COc1cc(SC)ccc1C(=O)OCC(=O)NCCC1=CCCCC1	none (no result: HSP90 inh)
Cc1cccc(NC(=O)c2onc3c2CCCC3)c1C	HSF-1 act 65
O=C(NNC(=O)c1cc(-c2ccc(Cl)c(Cl)c2)nc2ccccc12)Nc1ccccc1	HSF-1 act 56
Cc1ccc(C(=O)/C=C/Nc2cccc([N+](=O)[O-])c2)o1	HSF-1 act 59.0
Cc1ccc2nc(-c3sc4nc(C)ccc4c3N)[nH]c2c1	none
Cc1nnc(N/N=C/c2ccccc2F)n1N	none
N#Cc1cnc2nc(SCc3ccccc3)nn2c1	none
COc1ccccc1N1CCN(C(=O)c2ccc3c(=O)n(Cc4ccco4)c(=S)[nH]c3c2)CC1	HSF-1 act 88
CC1CCN(C(=O)c2[nH]cnc2C(=O)Nc2ccccc2)CC1	none (no result: HSP90 inh, HSF-1 act, HSF1 inh)
Cc1cc2c(=O)n(C)c(SCC(=O)Nc3ccc(F)cc3)nc2s1	none (no result: HSP90 inh, AHR activator, HSF-1 act, HSF1 inh)
COC(=O)C(=Cc1ccc(OCc2ccc([N+](=O)[O-])cc2)c(OC)c1)C(=O)OC	HSF-1 act 278
O=C1C(=O)N(C2CCS(=O)(=O)C2)C(c2cccc(O)c2)/C1=C(/O)c1ccc(Cl)cc1 (stereo unspecified)	none
Fc1ccccc1-n1cc(-c2ccccc2)[nH]c1=S	none
CC(C)c1cccc(C2=CC(=O)C[C@H](c3ccc4c(c3)OCO4)C2)c1	none (no result: HSP90 inh, HSF-1 act, HSF1 inh)
COc1ccc(C(=O)Nc2nc(N)n(-c3ccccc3)n2)cc1OC	none
O=C(N/N=C/c1cn(-c2ccccc2)nc1-c1cc2ccccc2o1)c1c[nH]c2ccccc12	AHR activator 109
CCC(=O)Nc1cccc(NC(=S)NC(=O)c2ccccc2)c1	HSF-1 act 54
COc1ccccc1NC(=O)CSc1nnc(-c2ccncc2)o1	HSF1 inh -63.1
CCOc1ccc(C(=O)Nc2nnn(CC)n2)cc1	HSP90 inh 16
CCOC(=O)C1CCN(c2c(NCc3ccc(C(=O)N(C)Cc4ccccc4)cc3)c(=O)c2=O)CC1	none
COc1ccc(Br)cc1CN(C)C(=O)c1cc(Cl)c2c(c1)OCCO2	none
O=C(Nc1ccccc1O)c1cccc(S(=O)(=O)Nc2ccccc2O)c1	HSF-1 act 123 (no result: HSP90 inh)
O=C(COC(=O)c1cc2c(s1)CCC2)Nc1ccc(F)cc1	NR0B1 inh 4.5
COc1cc(OC)cc(C(=O)NC(=S)NCCc2ccccc2)c1	AHR activator 69.1
Cc1ccc(NC(=S)NC(=O)c2ccccc2)cc1NC(=S)NC(=O)c1ccccc1	none (no result: AHR activator)
CCOc1ccc(C(=O)Nc2cccc([N+](=O)[O-])c2)cc1Br	none
COc1ccc2nc(NC(=O)c3ccc(F)cc3)sc2c1	NR0B1 inh 4.7
CCc1nonc1NC(=O)c1oc2ccc(F)cc2c1C	AHR activator 61
CCC(=O)Nc1nc2ccc3sc(C)nc3c2s1	AHR activator 68.7
COc1cc2c(cc1NC(=O)C(C)N1CCN(S(=O)(=O)c3ccc(C)c(C)c3)CC1)oc1ccccc12 (stereo unspecified)	AHR activator 59.1
CNC(=S)N=Nc1c(O)[nH]c2ccccc12	none
O=C(Nc1ccc2c(c1)OCO2)c1noc2c1CCCC2	AHR activator 55
COc1cccc(Nc2nc(C)nc3c2oc2ccccc23)c1	none
CCc1nc2ccc(C(=O)N3CCN(S(=O)(=O)CC)CC3)cn2c1N(CC)Cc1cccc(Br)c1	none (no result: HSP90 inh, AHR activator, HSF-1 act, HSF1 inh, NR0B1 inh)
S=C(Nc1ccccc1Cl)Nc1ccc(Cl)cc1Cl	none
O=C(OCC(=O)c1ccc(Cl)s1)c1cncc(Br)c1	none (no result: HSP90 inh, HSF-1 act, HSF1 inh)
CC(=O)OC1CCC2(C)C(CCC3C4CC=C(C(C)=O)C4(C)OC(=O)CC32)C1 (stereo unspecified)	none (no result: HSP90 inh, AHR activator, HSF-1 act, HSF1 inh)
C=CC[C@H](CC(=O)N(CCO)Cc1ccccc1)C(=O)N[C@@H](COC(=O)[C@@H](CC=C)Cc1ccc(F)cc1)Cc1c[nH]c2ccccc12	none (no result: HSP90 inh, HSF-1 act, HSF1 inh)
COc1cc2c(cc1OC)C(c1cc(OC)c(OC)cc1[N+](=O)[O-])N(C(C)=O)CC2 (stereo unspecified)	none
Cn1c(=S)n(/N=C/c2ccc3c(c2)OCO3)c2ccccc21	AHR activator 57.7 (no result: HSF-1 act, HSF1 inh)
COc1ccc(OCC(=O)OCC(=O)NC2CCCC2)cc1	none (no result: HSP90 inh, HSF-1 act, HSF1 inh)
CCN(CC(=O)Nc1ccccc1SC)Cc1nc2ccccc2c(=O)[nH]1	NR0B1 inh 5.0
Clc1cccc(-c2nc(NCCCN3CCOCC3)c3ccccc3n2)c1	none
CCc1n[nH]c(=S)n1/N=C/c1ccc2c(c1)OCO2	NR0B1 inh 4.8
Cc1ccc(C(=O)Nc2sc(C(=O)N(C)C)c(C)c2C#N)cc1	none
CCN1CCCC1CNC(=O)c1ccc(Sc2ccccc2Cl)c([N+](=O)[O-])c1 (stereo unspecified)	none
CCCCNc1c(-c2cccc(-c3cc(C(C)=O)cs3)c2)nc2cc(C)ccn12	AHR activator 55 (no result: HSP90 inh)
c1cc2cc(-c3c(-c4ccc5c(c4)OCO5)noc3-c3ccsc3)ccc2[nH]1	AHR activator 49
Cc1snc(S(=O)(=O)/C(C#N)=N/Nc2ccc(C(F)(F)F)cc2)c1C#N	none
Cc1ccc(C2=NOC(=O)/C2=C\C=C\c2ccccc2)cc1	HSF-1 act 133 (no result: AHR activator)
Cc1c(O)ccc(NC(=O)/C=C/c2ccccc2)c1C	none
Cc1ccc(NC(=O)COC(=O)Cn2cnc3ccccc32)cc1S(=O)(=O)N(C)C	HSF1 inh -83
O=c1[nH]c(CSc2ncc(C(F)(F)F)cc2Cl)nc2ccccc12	HSF-1 act 63.5
Cc1ccccc1NC(=O)c1ccc2ccccc2c1	NR0B1 inh 5.0
O=C(Nc1ccc(Cl)cc1Cl)c1ccc2c(=O)n3c(nc2c1)CCC3	none (no result: HSP90 inh)
